The list is not random: actives were taken first. Their share in the collection is about 1.8%.
hiPSC survival = enhancers of single-cell hiPSC survival, primary screen, ATPlite luminescence; AID 602274, 2012; 100% = ROCK inhibitor wells, 0% = DMSO; actives 0.044% (n = 360,000); survival enhancement, % at 20 µM; in the data active = survival enhancement above about 18%;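 note: cells exposed to compounds for 16 hours before the ATP read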
ARNT-TACC3 inh = disruptors of ARNT/TACC3 protein interaction, primary screen, biochemical, AlphaScreen, single concentration | Transforming acidic coiled-coil-containing protein 3 (Homo sapiens), Q9Y6A5 | AlphaScreen His-ARNT PAS-B/GST-TACC3 binding, luminescence; TACC3 fragment carries E629A point mutation | inhibition, % at 9.99 µM | actives 0.66% (n = 390,000) | AID 623870, 2012;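 active = mean inhibition of replicates at least 50% and at least half of replicates each reaching 50%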;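 note: 0% = complete ARNT plus TACC3 wells and 100% = ARNT alone without TACC3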
ABCB6 inh 2 = ABCB6 transporter inhibitors, primary screen, K562-ABCB6 cells, flow cytometry, MLPCN library; actives 0.19% (n = 360,000); K562-ABCB6 porphyrin accumulation, 1 h; stronger effect = lower value; AID 602162, 2011; fluorescence ratio to DMSO, % at 10 µM; ATP-binding cassette sub-family B member 6 (Homo sapiens), Q9NP58;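 active = fluorescence ratio to DMSO below 75%, the collection mean minus 3 SD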;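 note: signal is porphyrin accumulated inside mitochondria; 100% equals median channel fluorescence of DMSO control wells; lower ratio means ABCB6 inhibition with less porphyrin fluorescence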
Target sequence (Q9NP58 whole entry, looked up): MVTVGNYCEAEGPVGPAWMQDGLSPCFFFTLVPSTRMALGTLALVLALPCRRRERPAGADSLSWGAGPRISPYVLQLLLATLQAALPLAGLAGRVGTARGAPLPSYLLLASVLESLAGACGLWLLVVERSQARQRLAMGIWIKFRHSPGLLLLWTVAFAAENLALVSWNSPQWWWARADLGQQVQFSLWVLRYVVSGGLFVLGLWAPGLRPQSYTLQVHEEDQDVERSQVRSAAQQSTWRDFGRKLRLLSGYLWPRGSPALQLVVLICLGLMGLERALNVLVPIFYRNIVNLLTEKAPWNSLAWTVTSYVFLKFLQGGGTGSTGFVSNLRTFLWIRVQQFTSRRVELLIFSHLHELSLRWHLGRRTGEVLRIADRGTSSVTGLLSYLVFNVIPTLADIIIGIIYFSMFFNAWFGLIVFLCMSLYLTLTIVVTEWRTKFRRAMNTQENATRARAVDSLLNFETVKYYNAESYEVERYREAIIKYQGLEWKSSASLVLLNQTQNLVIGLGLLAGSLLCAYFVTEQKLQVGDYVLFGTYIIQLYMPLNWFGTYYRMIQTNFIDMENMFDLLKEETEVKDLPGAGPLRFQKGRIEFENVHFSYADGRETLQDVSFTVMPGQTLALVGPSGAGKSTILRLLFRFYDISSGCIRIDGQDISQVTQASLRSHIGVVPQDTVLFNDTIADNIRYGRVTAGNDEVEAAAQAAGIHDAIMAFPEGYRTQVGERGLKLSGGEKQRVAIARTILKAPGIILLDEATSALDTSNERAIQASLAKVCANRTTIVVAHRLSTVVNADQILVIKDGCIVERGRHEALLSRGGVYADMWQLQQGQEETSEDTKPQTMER
NRP1-CendR mod = modulators of CendR peptide binding to NRP-1, primary screen, biochemical, fluorescence polarization, uHTS; inhibition, % at 25 µM; actives 0.85% (n = 360,000); FAM-RPARPAR peptide binding to NRP-1; Neuropilin-1 (Homo sapiens), O14786;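 active = inhibition or corrected inhibition above about 18%, plus a signal ratio from 0.5 to 1.5, limit read from the data, passing the limit was not always enough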
GSIS activator = GLuc luminescence reporter in INS-1E cells, primary screen for activators of glucose-dependent secretion of insulin | INS-1E GLuc reporter insulin secretion, 2-3 h | activation, % at 16.6 µM | actives 0.61% (n = 370,000);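 active = lowest replicate activation of at least 40%, so every replicate reaches that level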;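 note: 0% = median of neutral control wells and 100% = median of IBMX positive control wells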
Starred values were filed as active, the others as inactive; x = no result shown; + = active, no number; ! = not confirmed by another sample.

SMILES | hiPSC survival | ARNT-TACC3 inh | ABCB6 inh 2 | NRP1-CendR mod | GSIS activator
CCCN1C[C@H](C)[C@@H](OC)CN(C)C(=O)c2cc(NC(=O)NC3CCCC3)ccc2OC[C@H]1C | x | x | x | x | 28
CCCNC(=O)[C@@H]1[C@@H](CO)[C@@H]2Cn3c(cccc3=O)[C@@H]2N1Cc1cccc(F)c1 | x | x | x | x | 11
CC(C)CC(=O)N1CCN(CC2CC=CCC2)CC1 (centres undefined) | 0 | 6 | 100 | -10 | x
COc1cccc(-c2ccc3c(c2)[C@H]2[C@H](CCN2C(=O)C2CCC2)[C@H](CO)N3)c1 | x | -5 | x | x | 3
c1ccc(Cn2c(-c3ccccc3)nc3nc4ccccc4nc32)cc1 | 4 | x | 90 | -4 | -11
CC(=O)N(C)C[C@@H]1Oc2ncc(C#CC(C)(C)O)cc2C(=O)N([C@H](C)CO)C[C@@H]1C | x | -13 | x | x | 7
COc1ccc(OC)c(C(=O)c2ccc([N+](=O)[O-])cc2)c1 | 1 | 14 | 98 | -6 | 58*
Cc1cc(Cl)c(S(=O)(=O)Nc2ccon2)cc1OCC(=O)NC1CCCCC1 | 1 | 0 | 90 | -3 | x
COc1ccc2c3c([nH]c2c1)[C@H](CO)N(C(C)=O)CC31CN(C(=O)Nc2ccc(F)cc2)C1 | x | x | x | x | -14
CCc1nc(N)nc2c1C(=O)CC(C)(C)C2 | 0 | 4 | 97 | 1 | 70*
O=C(/C=C/c1ccccc1)NC(=S)NNC(=O)c1cnccn1 | 0 | 60* | 105 | 3 | x
O=C(N/N=C/c1ccccc1O)C(=O)Nc1ccccn1 | -2 | 48* | 87 | 10 | 4
CC(C)C[C@@H](CSc1ccc(Br)cc1)N1CCN(CC(C)C)CCC1=O | 1 | -6 | 91 | 21* | 1
CN(C(=O)c1ccc(C#N)cc1)c1nnc(-c2cnccn2)s1 | 0 | -5 | 95 | -9 | 46*
COCCNc1c2c(nc3c(-c4ccccc4)c(C)nn13)CCC2 | 1 | 1 | 102 | 28* | x
O=C(Nc1ccccc1C(=O)N/N=C/c1ccccc1)c1ccco1 | 0 | 5 | 101 | -1 | 93*
Cc1ccc(S(=O)(=O)CCC(=O)OCc2cc(C)ccc2C)cc1 | 0 | -8 | 99 | 27* | 18
COc1cccc(C(C[N+](=O)[O-])c2c(C)[nH]n(-c3ccccc3)c2=O)c1 (centres undefined) | 2 | 20 | 102 | 15 | -23
COc1ccccc1NS(=O)(=O)c1cc(-c2cnc(C3CC3)o2)ccc1C | 0 | 1 | 95 | 22* | 4
COC(=O)/C=C1\OCc2cc(OC)c(OC)cc21 | x | x | x | 2 | 55*
Cc1cc(-c2ccccc2)nc2cc(C(N)=O)nn12 | 1 | -10 | 6.0* | 11 | x
Cc1cccc2nc(-c3ccco3)c(Nc3ccccc3)n12 | 0 | -2 | 96 | -10 | 41*
S=c1sc2c(Cl)ncnc2n1-c1ccccc1 | 6 | 69* | 108 | 6 | 9
Cc1cnc(CNc2nc3cc(-c4ccccc4C)sc3c(=O)n2C)cn1 | 3 | x | 86 | 28* | -10
C=CC(=O)Nc1ccc(Nc2nc(NC3CCC(N(C)C)CC3)nc3c2ncn3C(C)C)cc1 (centres undefined) | -4 | 9 | 103 | 27* | x
SMILES | hiPSC survival | ARNT-TACC3 inh | ABCB6 inh 2 | NRP1-CendR mod | GSIS activator
O=C(Sc1cccc2cccnc12)c1ccccc1Br | 0 | 75* | 99 | 8 | 5
C=CCN=c1sc(C(=O)OC)cc(=O)n1CC=C | 1 | 4 | 101 | -6 | 50*
CCS(=O)(=O)N1CCC2(CC1)CN(Cc1ccccc1OC)[C@@H](CO)c1c2c2ccc(OC)cc2n1C | x | x | x | x | 3
COc1ccc(OC)c(CN2C(=O)c3ccccc3C2C(=O)NCC2CCCO2)c1 (centres undefined) | 1 | 1 | 97 | 0 | 52*
O=C(NCc1ccccc1)[C@H]1[C@H](CO)[C@H]2Cn3c(ccc(-c4cccnc4)c3=O)[C@H]2N1Cc1cocn1 | x | x | x | x | 9
Cc1ccc(S(=O)(=O)Nc2ccc3c(c2)C(=O)N([C@@H](C)CO)C[C@@H](C)[C@@H](CN(C)S(=O)(=O)c2ccccc2)OCCCC[C@@H](C)O3)cc1 | x | -2 | x | x | 4
COc1ccc(-c2csc(NC(=O)CCNC(=O)c3ccco3)n2)cc1OC | 0 | 10 | 91 | -5 | 16
Cc1nc(NC(=O)c2cccc(-c3cc4ccccc4oc3=O)c2)ccc1Br | -2 | -6 | 99 | -17 | 73*
CCc1ccc(C2NC(=S)NC3=C2C(=O)N(c2ccccc2OC)C(c2ccc(CC)cc2)N3)cc1 (centres undefined) | 1 | 20 | 97 | -2 | 127*
CCOc1ncccc1C(=O)Nc1cccc(S(=O)(=O)NC2=NCCC2)c1 | -2 | -10 | 96 | 13 | 55*
Cc1cc2n(n1)C(c1sccc1C)Nc1ccccc1-2 (centres undefined) | 1 | -5 | 99 | -2 | x
COCC(=O)N1[C@@H](CO)[C@@H](c2ccccc2)C12CN(C(=O)Cc1ccccn1)C2 | x | x | x | x | 5
CO[C@H]1CN(C)C(=O)c2ccc(NC(=O)C3CCOCC3)cc2OC[C@H](C)NC[C@@H]1C | x | x | x | x | 3
CC(C)C(=O)Nc1nnc(-c2ccccc2)o1 | 0 | 23 | 98 | 13 | 3
Clc1ccc2nc(SCc3nnc(-c4ccccc4)o3)[nH]c2c1 | 2 | 0 | 95 | -2 | x
Cc1cc(NC(=O)CCCC(=O)NCc2ccccc2)no1 | 0 | x | 91 | 36* | -6
Cc1nc(Cl)cc(N/N=C/c2ccc(O)cc2O)n1 | -1 | 27* | 96 | -6 | 2
C[C@@H]1CC2=C(C(=O)OC(C)(C)O2)[C@H](c2ccc(Cl)cc2)O1 | 0 | x | 122 | 6 | 52*
Clc1ccccc1-c1ccc2ncnc(NCc3ccc4c(c3)OCO4)c2c1 | -2 | -4 | 91 | 22* | -2
OC[C@H]1[C@@H](c2ccccc2)C2(CN(Cc3nccs3)C2)N1CCC(F)(F)F | x | x | x | x | -6
